Data: the supplement of paper PMC6555819

Key:
Assay in all cases: PBM binding z-score (relative to random genomic background probes); higher = stronger binding; sequences stand for … in GC…GCGATTGACAGCGTAGAATGAAGG
[1] = tested on: FXR:RXRa (NR concentration 270 nM, RXRa partner concentration 90 nM)
Method in brief: (§1)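 Ligand-free nuclear receptor dimers were bound for 1 h to custom Agilent 4×180K protein-binding microarrays. Detection used antibodies against each partner (one per run). Binding z-scores rest on regression-normalized fluorescence, with random background probes as the reference.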

[2] = tested on: LXRa:RXRa (NR concentration 270 nM, RXRa partner concentration 90 nM)
Method in brief: as §1

[3] = tested on: LXRa homodimer (NR concentration 270 nM)
Method in brief: as §1

[4] = tested on: LXRb:RXRa (NR concentration 270 nM, RXRa partner concentration 90 nM)
Method in brief: as §1

[5] = tested on: LXRb homodimer (NR concentration 270 nM)
Method in brief: as §1

[6] = tested on: PPARa:RXRa (NR concentration 270 nM, RXRa partner concentration 90 nM)
Method in brief: as §1

[7] = tested on: PPARg:RXRa (NR concentration 180 nM, RXRa partner concentration 90 nM)
Method in brief: as §1

[8] = tested on: PPARg:RXRa 270nM:90nM, anti-RXR (NR concentration 270 nM, RXRa partner concentration 90 nM)
Method in brief: as §1

[9] = tested on: PPARg:RXRa 30nM:10nM, anti-RXR (NR concentration 30 nM, RXRa partner concentration 10 nM)
Method in brief: as §1

[10] = tested on: PPARg:RXRa 90nM:30nM, anti-RXR (NR concentration 90 nM, RXRa partner concentration 30 nM)
Method in brief: as §1

[11] = tested on: PPARg:RXRa DBDmut IVT, anti-RXR (DBD mutation: RXRa K156A/R161A, NR concentration 270 nM, RXRa partner concentration 90 nM)
Method in brief: as §1

[12] = tested on: PPARg:RXRa IVT, anti-PPARg (NR concentration 270 nM, RXRa partner concentration 90 nM)
Method in brief: as §1

[13] = tested on: PPARg DBDmut:RXRa IVT, anti-PPARg (DBD mutation: PPARg1 K132A/R137A, NR concentration 270 nM, RXRa partner concentration 90 nM)
Method in brief: as §1

[14] = tested on: PPARg DBDmut IVT, anti-PPARg (DBD mutation: PPARg1 K132A/R137A, NR concentration 270 nM)
Method in brief: as §1

[15] = tested on: PPARg homodimer (NR concentration 180 nM)
Method in brief: as §1

[16] = tested on: PXR:RXRa (NR concentration 270 nM, RXRa partner concentration 90 nM)
Method in brief: as §1

[17] = tested on: PXR homodimer (NR concentration 270 nM)
Method in brief: as §1

[18] = tested on: RARa:RXR (NR concentration 270 nM, RXRa partner concentration 90 nM)
Method in brief: as §1

[19] = tested on: RARa homodimer (NR concentration 270 nM)
Method in brief: as §1

[20] = tested on: RARb:RXRa (NR concentration 270 nM, RXRa partner concentration 90 nM)
Method in brief: as §1

Sequence	PBM binding z-score [1]	PBM binding z-score [2]	PBM binding z-score [3]	PBM binding z-score [4]	PBM binding z-score [5]	PBM binding z-score [6]	PBM binding z-score [7]	PBM binding z-score [8]	PBM binding z-score [9]	PBM binding z-score [10]	PBM binding z-score [11]	PBM binding z-score [12]	PBM binding z-score [13]	PBM binding z-score [14]	PBM binding z-score [15]	PBM binding z-score [16]	PBM binding z-score [17]	PBM binding z-score [18]	PBM binding z-score [19]	PBM binding z-score [20]
ATCTCTAGGTGAAGTTCAGTGAAAGATCGATAGA	0.465	0.465	0.0389	0.0201	0.118	1.88	1.57	1.74	0.453	1.35	4.94	4.09	1.05	1.05	0.329	0.872	0.828	0.684	0.618	1.7
AGAATGAGGTTATACATAGATCAGGGAAGAAAGT	1.88	2.05	0.223	1.56	0.151	3.07	2.28	1.87	0.974	1.4	2.35	1.91	1.44	1.27	1.21	1.43	0.76	1.9	0.765	1.6
CCTTGCGGGTCACTCCAGGTTATAGCATCGGAGT	4.22	7.4	1.24	4.85	-0.435	4.25	4.41	4.41	1.34	3.35	4.56	4.95	0.399	0.356	1.54	4.59	0.258	3.14	0.115	3.11
TCGAGTAGGTTAGTCGGGGCACTCAGCCAACATA	0.251	0.253	-0.0703	0.402	-1.06	0.681	0.103	0.749	0.995	0.753	2.29	2.16	-0.475	-0.114	0.481	0.0586	-0.241	0.247	-0.581	0.524
CGATCTAGGTCAGAACAGGACAGTGAAGGATGAT	1.41	0.482	-0.161	0.206	-0.143	2.84	4.82	3.88	1.41	2.78	6.87	6.77	1.59	1.33	0.826	0.571	-0.0995	1.13	0.466	2.66
ACTAGCAGGCCAAGCGTCACTCAAGATTAGTCCG	-0.5	-0.376	-0.471	-0.815	-0.983	0.102	1.12	1.84	0.377	1.73	1.13	0.488	0.0158	-0.899	-0.388	-0.885	-0.421	-0.946	-1.3	0.43
CGTCCAAGGTCATAGGAGGTCAGTGCAGACAGAT	7.64	7.34	5.11	6.24	1.16	5.7	5.88	5.67	2.19	4.56	3.55	4.57	0.589	1.49	4.86	6.81	4.62	6.21	2.75	5.33
CCTTACGAGTCACTCCAGGTTATAGCATCGGAGT	1.35	4.98	1.69	1.55	0.939	0.751	0.539	0.0713	-0.0643	-0.0945	0.574	0.424	0.623	0.364	1.41	1.2	1.12	0.999	1.56	0.664
CGTCCAAGGACAAGGTCAGTGAAAGAGACTCGAA	1.56	1.45	-0.433	1.46	-0.506	2.39	0.883	1.23	-0.0239	0.648	0.434	0.71	-0.797	-1.03	1.03	1.61	0.632	2.38	-0.259	3.93
CCGATTAGTTGACCATAAGGGCAACCGAAGCTCG	0.669	0.102	-0.113	0.217	-0.191	0.52	0.357	0.312	-0.22	0.0545	0.626	0.151	0.0233	-0.144	0.907	0.523	0.00458	0.703	0.65	1.46
ATCGAAAAGTCGTGAGGTGAGTATACAGAAAGGC	0.379	0.127	-0.461	-0.0752	-0.13	0.351	0.623	-0.104	0.404	0.0436	-0.639	0.331	0.929	1	0.473	0.0533	-0.117	0.486	0.556	0.552
ATCGAAAGGTCGACGAGGTGATTATACACCGTTT	4.8	3.43	0.0538	2.93	0.337	4.39	2.85	3.08	1.22	2.14	0.604	1.86	1.29	0.577	1.31	3.32	1.07	3.76	0.346	3.78
GCTCGGAGGACAAGATCAGAGCTTTGTCCGTAGA	-0.699	-0.742	-0.685	-0.96	-0.96	-0.552	-0.773	-0.906	-1.18	-1.04	-0.785	-0.327	-1.13	-1.46	-1.73	-0.776	-0.689	-0.823	-1.48	0.581
TCTCCGAGGACACGAAAGGTCAGAGCTCGACATC	3.26	3.9	2.63	3.48	0.562	3.68	1.53	2.82	2.39	2.44	1.67	1.97	0.778	0.343	2.54	4.22	0.558	4.27	0.52	4.47
TCGAGTAGGTTAGCGGCATTCAGAATGGCGTCGA	-0.731	-0.487	-0.848	-0.653	-1.3	0.0919	-0.173	0.409	0.448	0.475	1.81	0.944	-1.28	-0.893	-1.05	-0.724	-0.924	-0.504	-1.29	0.21
